{"source": "the supplement of paper PMC11417369", "note": "In all, about 25,000 sequences were measured (“ln(normalized median fluorescence intensity)”: median about 9.7, highest 2% from about 11 on). This is one part of a sample in which the highest values are shown more often than they occur.", "data": [{"test_system": "PfAP2-HC AP2 domain (GST-tagged)", "test": "gcPBM binding intensity (ln(normalized median fluorescence intensity)); higher = stronger DNA binding", "procedure,_shortened": "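GST-tagged P. falciparum DNA-binding domains produced in E. coli were incubated for 1 h on an Agilent 4 × 180k array of primer-extended double-stranded 36-bp intergenic genomic probes with negative controls. Binding intensity is the highest Masliner-normalised natural-log median intensity across replicate spots of either probe orientation, with bound protein detected by Alexa488 anti-GST antibody at 488 nm.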", "values": [{"sequence": "AAAAAAATTAGACACACACACACATATAAATATGTA [CACACA_site6618]", "gcPBM binding intensity (ln)": 10.8}, {"sequence": "CATATACATACACATACACACATACAGACATACACA [CACACA_site6919]", "gcPBM binding intensity (ln)": 10.2}, {"sequence": "CATACATACAGACACACACACATATTTATATTTATA [CACACA_site6172]", "gcPBM binding intensity (ln)": 11.3}, {"sequence": "TAAAATTTTTTTGTTTGTACATATATATATATAATA [XGTACX_site5609]", "gcPBM binding intensity (ln)": 9.53}, {"sequence": "ACTTCAAAAAAAAAAAAATATATATATATATATTAT [GTGCAC_negctrl_site158]", "gcPBM binding intensity (ln)": 9.33}, {"sequence": "AAACTTGTAAGAAACACACACACACCCATATATATA [CACACA_site797]", "gcPBM binding intensity (ln)": 10.5}, {"sequence": "ATTGTCAAAACACGCACACACATATACATAATAACA [CACACA_site1742]", "gcPBM binding intensity (ln)": 11.1}, {"sequence": "TTTATTAATAGACACACACACACACGCAAAATAAAA [CACACA_site6255]", "gcPBM binding intensity (ln)": 11.2}, {"sequence": "TATATCAAAATACATACACACATTTGTATATACATT [CACACA_site2696]", "gcPBM binding intensity (ln)": 10}, {"sequence": "ACATAGATCATAGGTTGTACGAAGGTATCCTTTATT [XGTACX_site694]", "gcPBM binding intensity (ln)": 9.65}, {"sequence": "CGCGCACCCAGACACACACACACACCCATATATATA [CACACA_site2203]", "gcPBM binding intensity (ln)": 10.6}, {"sequence": "TACATAAATTAAAACACACACACACTAAAAAAAAAA [CACACA_site7130]", "gcPBM binding intensity (ln)": 10.5}, {"sequence": "TATAAATAAAAACACACACACACATATATATATATA [CACACA_site2268]", "gcPBM binding intensity (ln)": 10.7}, {"sequence": "AAAAAAAATAATTTGCGTACATAAAAATTTATAGGA [XGTACX_site3016]", "gcPBM binding intensity (ln)": 9.58}, {"sequence": "CTCAACATATACGTAACACACATATAAATATAAATA [CACACA_site7749]", "gcPBM binding intensity (ln)": 9.89}, {"sequence": "AAGCAAACATATTAATGTACACACACCCACACACAA [XGTACX_site5806]", "gcPBM binding intensity (ln)": 11.1}, {"sequence": "CACGCGCACCAACACACACACACACCCATATATATA [CACACA_site2204]", "gcPBM binding intensity (ln)": 11.1}, {"sequence": "AAAGGATATGGACACACACACACATATATATATATA [CACACA_site8686]", "gcPBM binding intensity (ln)": 10.6}, {"sequence": "ATAAATAAAAAACACACACACACACCCAAAAAAAAA [CACACA_site2624]", "gcPBM binding intensity (ln)": 10.7}, {"sequence": "TAAATAAATAAAAAAACACACATATAAATATAAATA [CACACA_site7815]", "gcPBM binding intensity (ln)": 9.93}, {"sequence": "ATCAAGCACCAACACACACACACACCCCCACCCACA [CACACA_site370]", "gcPBM binding intensity (ln)": 11.3}, {"sequence": "GGGGACGCGGGTGGGGGTACTCACACTATGCAAAAT [XGTACX_site7745]", "gcPBM binding intensity (ln)": 9.74}, {"sequence": "AACACCCACAGACACACACACAAAAATGATTAAAAA [CACACA_site2433]", "gcPBM binding intensity (ln)": 10.9}, {"sequence": "TGTATCCATATTTGTTCACACACACCCATATTTATA [CACACA_site9190]", "gcPBM binding intensity (ln)": 10.4}, {"sequence": "AAAAAAAACAGACACACACACATAAATATATATAAA [CACACA_site148]", "gcPBM binding intensity (ln)": 10.4}, {"sequence": "AAAAAAAATATCTATGCATGTAATATTATGATATTG [TGCATGCA_site546]", "gcPBM binding intensity (ln)": 9.58}, {"sequence": "TTTAAAAAAAAAAAAAAAAATTAAATGAATTATTAA [CACACA_negctrl_site1121]", "gcPBM binding intensity (ln)": 8.95}, {"sequence": "AAGAATGTTAATAGTACACACAATTATTATATAAAT [CACACA_site3739]", "gcPBM binding intensity (ln)": 9.93}, {"sequence": "ACATCAAGCAGACACACACACACACCCACCCACCGA [CACACA_site371]", "gcPBM binding intensity (ln)": 10.7}, {"sequence": "ATATAGTAAAATTATACACACATGAATTTTCCCATA [CACACA_site3113]", "gcPBM binding intensity (ln)": 9.81}, {"sequence": "AAAATATGTATGTAAAGTACTAATATACAAATTTTT [XGTACX_site5186]", "gcPBM binding intensity (ln)": 9.62}, {"sequence": "AAATTTGGCAAACACACACACACACCCACAGAGACA [CACACA_site4490]", "gcPBM binding intensity (ln)": 11.3}, {"sequence": "AATACTTACCAAAATACACACACACCCAAAATATAT [CACACA_site8559]", "gcPBM binding intensity (ln)": 10.3}, {"sequence": "GAATTTCAACAAAGTAGTACATTTTATAGTAATTGG [XGTACX_site2319]", "gcPBM binding intensity (ln)": 9.48}, {"sequence": "TAAATACAGACATATACACACATATATATATATATA [CACACA_site4382]", "gcPBM binding intensity (ln)": 9.75}, {"sequence": "CATACATACAAACACACACACATATATATATATATA [CACACA_site43]", "gcPBM binding intensity (ln)": 10.2}, {"sequence": "AAAAAAAAAAAACACACACACACACCCAAATATATA [CACACA_site150]", "gcPBM binding intensity (ln)": 10.6}, {"sequence": "AATAACCACGGACACACACACATATATATATATATA [CACACA_site5873]", "gcPBM binding intensity (ln)": 10.9}, {"sequence": "TTTGTTTGTAAAATGTTGCACTTTCTTTTGCTGATA", "gcPBM binding intensity (ln)": 9.66}, {"sequence": "CAATTTTACTCATAAACACACATATAGATGTTATTA [CACACA_site7474]", "gcPBM binding intensity (ln)": 9.6}, {"sequence": "ATATATATATATATGTGTACTAATAAGGTTAAATAA [XGTACX_site1535]", "gcPBM binding intensity (ln)": 9.85}, {"sequence": "TACACGCTAAAATACACACACACACCCACATATATA [CACACA_site4153]", "gcPBM binding intensity (ln)": 10.6}, {"sequence": "ACATATATATATATATATATATATATATATAGATAG [CACACA_negctrl_site783]", "gcPBM binding intensity (ln)": 9.92}, {"sequence": "AAGAATTATAGAAACACACATACATACAGACATACA [CACACA_site1943]", "gcPBM binding intensity (ln)": 10.1}, {"sequence": "TTTTGTTGTATGATAATTCTTTTATCAATATGTCTT [TGCATGCA_negctrl_site567]", "gcPBM binding intensity (ln)": 9.63}]}]}
